G9a block: G9a (human) methyltransferase inhibition | Potency, µM (highest dose often 102 µM), inactives show top-dose activity, negative = inhibition, actives largely listed as inhibitors | Q96KQ7 | AID 504332 | G9a H3K9 monomethylation, AlphaScreen, 2 h | 8.8% of 350,000 active; note: potency is the fitted concentration of half-maximal effect; % is set by controls: 0 for no effect and ±100 for the full control effect; nearly all actives have a fitted effect of over 75% in size
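G9a (20 nM) was preincubated 15 min with compound, then reacted 2 h at room temperature with 500 nM biotin-H3K9 peptide and 20 µM SAM. Monomethyl-H3K9 detected by AlphaScreen using anti-H3K9me1 antibody.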
CtBP-E1A blk: inhibitors of CtBP/E1A interaction | AlphaScreen GST-E1A/His-CtBP binding, 1536-well; hits give low values | activity change, % (test concentration not listed) | 0.49% of 340,000 active; in the data active = activity change below about -65%; inconclusive = mostly about -30% to -63%; note: % is set by controls: 0 for no effect and ±100 for the full control effect
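Protein mix (5X: 125 nM each GST-E1A, His-CtBP) was incubated with pinned compound 2 h at 37 deg C in dark, in 50 mM Tris pH 8.0 buffer with 300 mM NaCl. Glutathione donor and nickel acceptor beads followed; AlphaScreen signal read after 1 h.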
Six1-Eya2 inh: inhibitors of human Six1/Eya2 interaction; Q15475+O00167; AlphaScreen GST-Six1/His-Eya2 binding, biochemical; hits give low values; activity change, % (concentration not given with the values); 0.56% of 360,000 active; in the data active = activity change below about -65%; inconclusive = mostly about -30% to -63%; note: % is set by controls: 0 for no effect and ±100 for the full control effect
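AlphaScreen luminescence read after one hour at 37 °C in darkness. Pin-transferred compounds met GST-Six1 and His-Eya2 protein (5X stock 250 nM/500 nM) plus glutathione donor and Ni-chelate acceptor beads (5X, 50 ug/mL).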
BAZ2B block: inhibitors of human BAZ2B bromodomain | Q9UIF8 | AlphaScreen BAZ2B-H3K14Ac peptide displacement | Potency, µM (titrated, usually from 114 µM), for the others: at the top dose activity change, negative = inhibition, most hits filed as inhibitors | 4.4% of 360,000 active; note: potency is the fitted concentration of half-maximal effect; % is set by controls: 0 for no effect and ±100 for the full control effect; nearly all actives have a fitted effect of over 60% in size
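Compounds, titrated to a top concentration of 110 uM, were incubated 30 min at room temperature with preformed BAZ2B/acetyl-K14 H3 peptide complex (50 nM each). Proximity signal was measured by AlphaScreen after 20 min with beads.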
JMJD2A Tudor: JMJD2A Tudor domain (human) inhibition. O75164. AlphaScreen JMJD2A-Tudor / H3K4me3 peptide binding. Potency, µM (titrated, usually from 114 µM), for the others: top-dose activity change, negative = inhibition, hits mostly inhibitors. 4.4% of 390,000 active; note: potency is the fitted concentration of half-maximal effect; % is set by controls: 0 for no effect and ±100 for the full control effect; nearly all actives have a fitted effect of over 50% in size
HP1b chromo inh: HP1-beta chromodomain-methylated histone interaction inhibition. AlphaScreen HP1-beta / biotin-H3K9me3 peptide binding. Potency, µM (highest dose often 114 µM), for inactives: top-dose activity change, negative = inhibition, hits mostly inhibitors. 0.56% of 390,000 active. AID 540317; note: potency is the fitted concentration of half-maximal effect; nearly all actives have a fitted effect of over 70% in size
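Compound inhibition of the preformed complex between 50 nM HP1-beta and 50 nM biotinylated H3K9me3 peptide was read by AlphaScreen. Buffer was PBS pH 7.4 with 0.01% Tween-20. Incubations ran 30 min at room temperature, with 10 ug/mL donor/acceptor beads.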
* hit, by the source's call; [ ] = another dose, or the depositor's remark. Most compounds without a hit are left out; they make up all but 10% or so of the library. Unless noted, calls come from the whole dose curve; as a rule, active = well fitted inhibition curve with a large enough effect; inconclusive = small, poorly fitted or top-dose-only effect; inactive = no such curve, though single readings can be large or run the other way.

For Cc1ccc(-n2c(=O)[nH]c3cc(C(=O)NCc4ccccc4)ccc3c2=O)cc1 the results were G9a block -27.6%[59 µM], BAZ2B block 3.4%, JMJD2A Tudor -8.9% and HP1b chromo inh 13.6%.
Cc1csc(N2CCCC2c2nc3cc(Cl)c(N4CCCCC4)cc3n2CCOCCO)n1 (stereo unspecified) was read as CtBP-E1A blk -1.4, Six1-Eya2 inh -7.1, JMJD2A Tudor inconclusive and HP1b chromo inh -5.7%.
CC(C)(C)c1cc[n+](C2=C([O-])c3ccccc3C(=O)/C2=N\S(=O)(=O)c2ccccc2)cc1 was read as CtBP-E1A blk 0.6, Six1-Eya2 inh 8.5, BAZ2B block -36.5%, JMJD2A Tudor -0.7% and HP1b chromo inh 25.2%.
For Nc1nc2ccc([N+](=O)[O-])c(N)c2s1 the results were G9a block -45.7%[0.0925 µM], CtBP-E1A blk -71.7*, Six1-Eya2 inh inconclusive, BAZ2B block -34.9%, JMJD2A Tudor -29.9% and HP1b chromo inh -9.3%.
For c1ccc(Cc2nnc3n2N=C(c2ccccc2)CS3)cc1 the results were G9a block -40.0%[59 µM], CtBP-E1A blk -0.3, Six1-Eya2 inh -1.0, BAZ2B block -35.1%, JMJD2A Tudor -18.9% and HP1b chromo inh 18.0%.
CCOC(=O)c1c(C)[nH]c(N=Nc2ccc(OC)cc2)c1C was read as G9a block 28.2µM*, CtBP-E1A blk inconclusive, Six1-Eya2 inh -24.0, BAZ2B block 39.8µM*, JMJD2A Tudor 56.2µM* and HP1b chromo inh inconclusive.
For CNC(=O)c1cc2n(n1)CCCN(Cc1ccc(F)cc1)C2=O the results were G9a block -1.7%[12.7 µM], BAZ2B block 1.3%, JMJD2A Tudor 11.3% and HP1b chromo inh 34.7%.
Screening O=C(Nc1cccc([N+](=O)[O-])c1)c1ccncc1 returned G9a block 9.5%[59 µM], CtBP-E1A blk 1.7, Six1-Eya2 inh 1.2, BAZ2B block 1.3%, JMJD2A Tudor -4.1% and HP1b chromo inh 27.4%.
For C=CCNC(=O)c1cc(Cl)cc(Cl)c1 the results were G9a block -2.7%, CtBP-E1A blk 0.0, Six1-Eya2 inh 0.5, BAZ2B block -3.8%, JMJD2A Tudor 44.7µM* and HP1b chromo inh -6.5%.
For Cc1cc(C(C#N)c2cccc(Cl)c2)n2ncnc2n1 (stereo unspecified) the results were G9a block 8.91µM*, CtBP-E1A blk -9.1, Six1-Eya2 inh -20.9, BAZ2B block inconclusive, JMJD2A Tudor inconclusive and HP1b chromo inh -6.4%.
Screening CS(=O)(=O)c1ccc(-c2cccc(NC(=O)c3ccco3)c2)nn1 returned G9a block -29.8%, CtBP-E1A blk -9.9, Six1-Eya2 inh -14.3, BAZ2B block -5.0%, JMJD2A Tudor -0.7% and HP1b chromo inh 21.6%.
`Cc1ccc(O)c(N=Cc2cc(Cc3ccccc3)cc([N+](=O)[O-])c2O)c1` gave G9a block inconclusive, CtBP-E1A blk -2.9, Six1-Eya2 inh -20.8, BAZ2B block 10µM*, JMJD2A Tudor 39.8µM* and HP1b chromo inh inconclusive.
For CCOc1ccc(S(=O)(=O)N2CCOCC2)cc1NC(=O)CN1C(=O)NC(CC)(c2ccccc2)C1=O (stereo unspecified) the results were G9a block 2.4%, CtBP-E1A blk 7.2, Six1-Eya2 inh 6.8, BAZ2B block -16.1%, JMJD2A Tudor -12.2% and HP1b chromo inh 37.0%.
CC(=O)C1=C(C)NC(SCC(=O)c2ccc(Cl)cc2)=C(C#N)C1CC(C)C (stereo unspecified) was read as G9a block 0.794µM*, CtBP-E1A blk -10.6, Six1-Eya2 inh 6.0, BAZ2B block inconclusive, JMJD2A Tudor inconclusive and HP1b chromo inh 38.4%.
Screening C=CCCC(=O)Nc1nc(C)c(-c2csc(Nc3cc(OC)ccc3OC)n2)s1 returned G9a block 10µM*, Six1-Eya2 inh -5.2, BAZ2B block 50.1µM*, JMJD2A Tudor 35.5µM* and HP1b chromo inh inconclusive.
For Clc1ccc(/C=N/c2c(-c3ccco3)nc3ccccn23)cc1 the results were G9a block inconclusive, CtBP-E1A blk 6.8, Six1-Eya2 inh -19.6, BAZ2B block inconclusive, JMJD2A Tudor 44.7µM* and HP1b chromo inh inconclusive.
COc1ccccc1N(CC(=O)NCC1CCCO1)C(=O)Cn1nnc(-c2cccs2)n1 (stereo unspecified) was read as G9a block 18.7%, CtBP-E1A blk 3.2, Six1-Eya2 inh 0.8, BAZ2B block -4.3%, JMJD2A Tudor -20.7% and HP1b chromo inh 24.4%.
Screening Cc1ccccc1Nc1nnc(SCC(=O)c2c(N)n(C3CC3)c(=O)[nH]c2=O)s1 returned G9a block 10µM*, CtBP-E1A blk 1.7, Six1-Eya2 inh 0.0, BAZ2B block 11.5%, JMJD2A Tudor -9.0% and HP1b chromo inh 24.5%.
`CCOC(=O)/C=C(\C)Sc1cc(O)c2ccccc2c1O` gave G9a block 2.51µM*, Six1-Eya2 inh inconclusive, BAZ2B block 28.2µM*, JMJD2A Tudor 7.94µM* and HP1b chromo inh 7.94µM*.
Screening Cc1ccc2oc(=O)c(/C=C(\O)C(C)(C)C)nc2c1 returned G9a block inconclusive, CtBP-E1A blk 2.3, Six1-Eya2 inh -6.1, BAZ2B block inconclusive, JMJD2A Tudor -6.2% and HP1b chromo inh 37.2%.
`COc1ccc(CN2C[C@@H](CO)O[C@@H](n3cnc4c(NCCN(C)C)ncnc43)C2)cc1` gave CtBP-E1A blk 1.4 and Six1-Eya2 inh 1.3.
CC(C)CCOc1ccc(C(=O)O)cc1 was read as G9a block 10.9%[2.33 µM], CtBP-E1A blk 10.4, Six1-Eya2 inh -0.2, BAZ2B block -5.6%, JMJD2A Tudor -11.4% and HP1b chromo inh 48.5%.
For CCOC(=O)N1CCC2(CC1)OC(=O)C(C)=C2C(=O)NCc1cccc(F)c1 the results were G9a block 12.1%[59 µM], BAZ2B block 1.0%, JMJD2A Tudor 11.2% and HP1b chromo inh 20.5%.
CC1Cc2cccc3c(O)c(C(=O)c4nn[nH]n4)c(=O)n1c23 (stereo unspecified) was read as G9a block 8.91µM*, CtBP-E1A blk 3.2, Six1-Eya2 inh -4.3, BAZ2B block inconclusive, JMJD2A Tudor inconclusive and HP1b chromo inh 60.8%.
`O=C1CC(C(=O)O)S/C(=N\NC(=O)c2ccccc2)N1` (stereo unspecified) gave G9a block inconclusive, CtBP-E1A blk 3.1, Six1-Eya2 inh 0.0, BAZ2B block 50.1µM*, JMJD2A Tudor 1.41µM* and HP1b chromo inh 10.6%.
For CSc1ccc(CN2CCC(n3nccc3NC(=O)c3ccccc3C)CC2)cc1 the results were G9a block -2.1%, CtBP-E1A blk -7.3, Six1-Eya2 inh -4.7, BAZ2B block -13.5%, JMJD2A Tudor -29.7% and HP1b chromo inh 5.5%.
